Measured values: PubChem BioAssay (Tox21)
Inconclusive results are not listed. Calls of active or inactive are those of the source. Calls follow the shape of the full dose curve.

experiment: qHTS assay to identify small molecule agonists of the NFkB signaling pathway - cell viability counter screen (AID 1159515); conditions: NFkB-bla ME-180 viability, CellTiter-Glo luminescence, 5 h; series mostly up to 61 µM; also: nearly all actives have a fitted effect of over 55% in size
Text: National Center for Advancing Translational Sciences [NCATS]
NIH Chemical Genomics Center [NCGC]
U.S. Environmental Protection Agency [EPA]
National Institutes of Environmental Health Sciences [NIEHS]
National Toxicology Program [NTP]
U.S. Food and Drug Administration [FDA]
Transcription factors and their stimulated target gene expression play pivotal roles across many cellular processes including responses to environmental stimuli. Proper regulation of associated pathways is critical to maintain cell health and function. Constitutive activation of transcription factor pathways has been implicated in tumors as it may block cellular functions such as apoptosis and lead to invasion and metastasis. One important transcription factor that stimulates gene expression in response to cytokines, UV radiation, and other stimuli is nuclear factor-kappa B (NFkB). To measure activation of the NFkB pathway, the CellSensor NFkB-bla ME-180 cell line (Life Technologies, Carlsbad, CA) that stably expresses beta-lactamase reporter gene under the regulation of a NF-kB response element was used. This assay allows measurement of the NFkB pathway activity induced by compounds in a ME-180 cell line. This system quantitates NF-kB activity using a FRET-based assay system where beta-lactamase expression disrupts FRET, allowing for fluorescent measurement of activity. This cell line has been used to screen the Tox21 10K compound library and to identify compounds that induce the NFkB pathway activity. The cytotoxicity of the Tox21 compound library against the NFkB-bla ME-180 cell line was tested in parallel by measuring cell viability using the CellTiter-Glo assay in the same wells.
Tox21 Assay Protocol Summary:
NFkB-bla ME-180 cells were dispensed at 2,000 cells/6 uL of assay medium per well into black wall/clear-bottom 1536-well plates using a Multidrop Combi (ThermoFisher Scientific, Waltham, MA) dispenser. After the assay plates were incubated at 37 C and 5% CO2 for an overnight, 23 nL of compounds dissolved in DMSO, positive controls or DMSO only was transferred to the assay plate by a Pintool station (Kalypsys, San Diego, CA). The assay plates were incubated at 37 C and 5% CO2 for 5 hr. One uL of LiveBLAzer B/G FRET substrate (Life Technologies) was added using a Flying Reagent Dispenser (Aurora Discovery, San Diego, CA) and the plates were incubated at room temperature for 1.5 hr. Fluorescence intensity (405 nm excitation, 460 nm and 530 nm emissions) was measured using an Envision plate reader (PerkinElmer, Shelton, CT). For cytotoxicity, 3 ul/well of CellTiter-Glo reagent was added into the assay plates using an FRD. After 30 min incubation at room temperature, the luminescence intensity was measured using a ViewLux plate reader (PerkinElmer).

Q: Which outcome does the source give for `O=C(Cc1ccccc1)OCc1ccccc1` here?
A: inactive

Q: For `[O]=[Cd]`, which outcome is on record?
A: inactive

Q: With `CC(C)CC(N(C)C)C1(c2ccc(Cl)cc2)CCC1` (stereo not given) as the compound, how does the outcome read?
A: inactive

Q: With `CCOC(=O)CP(=O)(OCC)OCC` as the compound, how does the outcome read?
A: inactive

Q: With `OC(c1ccc(F)cc1)(c1cncnc1)c1ccccc1Cl` (stereo not given) as the compound, how does the outcome read?
A: inactive

Q: For `CCCCCCBr`, which outcome is on record?
A: inactive

Q: With `C#CCN1C(=O)COc2cc(F)c(N3C(=O)C4=C(CCCC4)C3=O)cc21` as the compound, how does the outcome read?
A: inactive

Q: With `COc1cccc2c1cc([N+](=O)[O-])c1c(C(=O)O)cc3c(c12)OCO3` as the compound, how does the outcome read?
A: inactive

Q: With `OC(Cn1cncn1)(c1ccc(F)cc1)c1ccccc1F` (stereo not given) as the compound, how does the outcome read?
A: inactive

Q: Which outcome does the source give for `O=C(O)c1ccc2[nH]cc(CCCCN3CC=C(c4ccccc4)CC3)c2c1` here?
A: inactive

Q: For `ClC(Cl)C(Cl)Cl`, which outcome is on record?
A: inactive

Q: For `ClCC(Cl)Cl`, which outcome is on record?
A: inactive

Q: For `CCNc1nc(NC(C)C)nc(OC)n1`, which outcome is on record?
A: inactive

Q: For `CC(Cl)(Cl)[N+](=O)[O-]`, which outcome is on record?
A: inactive

Q: Which outcome does the source give for `c1ccc(N2CCNCC2)cc1` here?
A: inactive

Q: For `CN(C)CCc1ccc(O)cc1`, which outcome is on record?
A: inactive

Q: Which outcome does the source give for `OCCBr` here?
A: inactive

Q: With `CCN(CC)C(=O)[C@@H]1C=C2c3cccc4[nH]cc(c34)C[C@H]2N(C)C1` as the compound, how does the outcome read?
A: inactive

Q: With `CCCCOP(=O)(O)OCCCC` as the compound, how does the outcome read?
A: inactive

Q: With `CCOC(=O)NC(=S)Nc1ccccc1NC(=S)NC(=O)OCC` as the compound, how does the outcome read?
A: inactive

Q: With `CC(=O)Nc1cc([As](=O)(O)O)ccc1O` as the compound, how does the outcome read?
A: inactive

Q: For `CC(=O)[C@H]1CC[C@H]2[C@@H]3CC[C@H]4C[C@H](O)CC[C@]4(C)[C@H]3C(=O)C[C@]12C`, which outcome is on record?
A: inactive

Q: Which outcome does the source give for `COC(=O)c1ccccc1S(=O)(=O)NC(=O)Nc1nc(C)cc(C)n1` here?
A: inactive

Q: Which outcome does the source give for `Fc1ccc(C2(Cn3cncn3)OC2c2ccccc2Cl)cc1` (stereo not given) here?
A: inactive

Q: With `COC(=O)C(c1ccccc1)C1CCCCN1` (stereo not given) as the compound, how does the outcome read?
A: inactive

Q: For `O=NN1CCN(N=O)CC1`, which outcome is on record?
A: inactive

Q: With `CC(C(=O)c1ccccc1)N(C)C` (stereo not given) as the compound, how does the outcome read?
A: inactive

Q: With `CCOP(=S)(OCC)Oc1nc(Cl)n(C(C)C)n1` as the compound, how does the outcome read?
A: inactive

Q: With `COC(C)(C)C` as the compound, how does the outcome read?
A: inactive

Q: Which outcome does the source give for `CNCC(=O)c1ccc(O)c(O)c1` here?
A: inactive

Q: For `COc1cc2c(cc1OC)[C@@]13CCN4CC5=CCO[C@H]6CC(=O)N2[C@H]1[C@H]6[C@H]5C[C@H]43`, which outcome is on record?
A: inactive

Q: With `O=C(NCO)NCO` as the compound, how does the outcome read?
A: inactive

Q: With `CNC(=O)Oc1ccc(N(C)C)c(C)c1` as the compound, how does the outcome read?
A: inactive

Q: For `CCOP(=O)(OCC)OP(=O)(OCC)OCC`, which outcome is on record?
A: inactive

Q: Which outcome does the source give for `CC(N)=S` here?
A: inactive

Q: Which outcome does the source give for `COc1ncc(F)c2nc(S(=O)(=O)Nc3c(F)cccc3F)nn12` here?
A: inactive

Q: With `CCC(=O)C(CCN(C)C)(c1ccccc1)c1ccccc1` as the compound, how does the outcome read?
A: inactive

Q: Which outcome does the source give for `O=[N+]([O-])c1cccc(O)c1` here?
A: inactive

Q: Which outcome does the source give for `ClC(Br)Br` here?
A: inactive

Q: Which outcome does the source give for `Nc1cc2c3c(c1)C(c1ccccc1)=N[C@@H](NC(=O)c1cccnc1)C(=O)N3CC2` here?
A: inactive
